The structures appear in SMILES notation. Among all 220,000 compounds or so, about 3,300 (1.5%) were called active. The sample holds actives, similar compounds and a random draw of the others, so the mix is not that of the screen.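 The calls were made as follows: active = compounds that cut the protein-peptide binding signal by more than 50% relative to plate controls in a single-dose test; inactive = the rest.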

This test deals with Induced myeloid leukemia cell differentiation protein Mcl-1 (Homo sapiens) (UniProt Q07820). Description: Mcl-1/Noxa binding inhibitors, primary screen, biochemical, TR-FRET, 1536-well (AID 1022).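 Also: His-tagged Mcl-1 with rhodamine Noxa BH3 peptide and terbium anti-His antibody; 0% = Mcl-1 plus Noxa peptide wells and 100% = peptide-only wells.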 To be noted: TR-FRET Mcl-1/Noxa peptide binding, 2 h; at 21.7 µM; hits give high values.
Induced myeloid leukemia cell differentiation protein Mcl-1 (Homo sapiens), sequence (Q07820 whole entry, looked up): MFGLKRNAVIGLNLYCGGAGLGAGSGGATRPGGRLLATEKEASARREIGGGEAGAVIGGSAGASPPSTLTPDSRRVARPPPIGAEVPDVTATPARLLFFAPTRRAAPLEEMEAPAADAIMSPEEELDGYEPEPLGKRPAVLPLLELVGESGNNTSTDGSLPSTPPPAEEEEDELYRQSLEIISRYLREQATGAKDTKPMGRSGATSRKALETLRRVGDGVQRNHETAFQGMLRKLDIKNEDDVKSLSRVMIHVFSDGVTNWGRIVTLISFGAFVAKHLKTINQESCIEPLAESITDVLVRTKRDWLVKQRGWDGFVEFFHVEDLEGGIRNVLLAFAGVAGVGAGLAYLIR
In the case of `Cc1ccc(C)c(SCc2nc3sc(C(=O)O)c(C)c3c(=O)[nH]2)c1`, the inhibition was 7.18% (inactive).

For `CCC1=C/C(=C\c2ccc3c(c2)OCO3)C(=O)S1`, the inhibition was 55.4% (active).

`COc1cc(OC)c(C(=O)Nc2ccc(N(C)C)cc2)cc1OC`: the inhibition was 51.8% (active).

For `O=C(O)c1ccc2c(c1)C(=O)N(NC(=O)c1ccc(O)cc1)C2=O`, the inhibition is 12.9% (inactive).

`CC(C)C(NC(=O)c1ccc(Cl)cc1)C(=O)O` (stereo unspecified): the inhibition is 1.56% (inactive).

On to `COc1cc(OC)c(-n2c(C)cc(C=O)c2C)cc1Cl`, for which the inhibition was 13.7% (inactive).

As to `CC(C)NC(=O)NNc1c(Cl)cncc1Cl`, the inhibition was 3.37% (inactive).

Consider `O=C(Nc1ccccc1)O/N=C1/CCCc2occc21`, for which the inhibition was 6.55% (inactive).

`O=C(CN1CCN(S(=O)(=O)/C=C/c2ccccc2)CC1)Nc1ccc(N2CCOCC2)cc1`: the inhibition is 9.11% (inactive).

On to `C=CCn1c(SCC(=O)CC(=O)OCC)nc2cc(C(=O)N3CCC(C(N)=O)CC3)ccc2c1=O`, for which the inhibition was -5.71% (inactive).

Turning to `O=C(CS(=O)(=O)c1ccc(C(F)(F)F)cn1)NNC(=O)c1ccccc1`, the inhibition was -2.05% (inactive).

In the case of `c1ccc(C2=Nc3cccc4cccc(c34)N2)cc1`, the inhibition was 37% (inactive).

`CCOc1cccc(/C=N/N2C(=O)CSC2=S)c1O`: the inhibition was 37.8% (inactive).

For the compound `Cc1nc2ccccc2nc1N/N=C/c1ccc(O)cc1O`, the inhibition was -26.1% (inactive).

Consider `Cc1ccc(Cn2c(SCC(=O)N/N=C/c3ccccc3OCC(=O)O)nc3ccccc32)cc1`, for which the inhibition is 27.3% (inactive).

As for `O=C(N/N=C/c1ccco1)c1csc2c1CCCC2`, the inhibition is 5.75% (inactive).

Turning to `Cc1ccnc(N2CCC(C(=O)NC3CCCCCC3)CC2)n1`, the inhibition is -9.93% (inactive).

Regarding `S=c1[nH]nc(-c2ccccc2)n1/N=C/c1c[nH]c2ccccc12`, the inhibition was 13.7% (inactive).

Regarding `CC(C)Cc1ccc(C(C)C(=N)N)cc1` (stereo unspecified), the inhibition was 4.15% (inactive).

Take `CN1CCN(C2=NCCO2)CC1`: the inhibition is 3.88% (inactive).

`O=C(OC1CCCCC1=O)c1cccc(S(=O)(=O)NCc2ccccc2)c1` (stereo unspecified): the inhibition was -5.3% (inactive).

On to `Brc1ccc2c(c1)[C@H]1OCC[C@H]1[C@@H](c1cccs1)N2`, for which the inhibition is -3.81% (inactive).

`Cc1cc(N2CCN(c3ccc(F)cc3)CC2)n2ncnc2n1`: the inhibition is -1.64% (inactive).

On to `N#Cc1ccccc1CN1C(=O)S/C(=C/c2cccn2-c2cccc(C(=O)O)c2)C1=O`, for which the inhibition is 66.4% (active).

On to `CN=c1scc(-c2cc(OC)ccc2OC)n1/N=C/c1c(C)[nH]c2ccccc12`, for which the inhibition is 56.7% (active).

Regarding `CCN(CC)C(=O)c1ccc(O)c(OC)c1`, the inhibition was 4.61% (inactive).

As to `O=C(NCc1ccc(F)cc1)C1CCC(CNc2c(N3CCOCC3)c(=O)c2=O)CC1` (stereo unspecified), the inhibition was -8.83% (inactive).

`Cc1nn(CC(=O)Nc2ccc(C#N)cc2)c(C)c1[N+](=O)[O-]`: the inhibition was -6.04% (inactive).

For `Cc1cc(OCCCN2CCN(Cc3ccccc3)CC2)ccc1[N+](=O)[O-]`, the inhibition is 27.1% (inactive).

With `O=C(Nc1ccccc1)N1CCN(C2c3ccccc3-c3ccccc32)CC1`, the inhibition is -0.05% (inactive).

For `Cc1ccc(S(=O)(=O)Nc2nc3ccccc3s2)cc1[N+](=O)[O-]`, the inhibition was 9.42% (inactive).

On to `O=C(Nc1ccc(S(=O)(=O)N2CCOCC2)cc1)c1ccc2ncsc2c1`, for which the inhibition is 15.9% (inactive).

Regarding `Cc1ccc(-c2cc(C(=O)NN)n[nH]2)o1`, the inhibition is 11.3% (inactive).

For the compound `CCN(c1ccc(NC(=O)COC(=O)CCc2nc3ccccc3n2-c2ccccc2)cc1)C(C)C`, the inhibition is 79.3% (active).

`COc1ccc(OC)c(C(c2nnnn2C(C)(C)C)N2CCc3ccccc3C2)c1` (stereo unspecified): the inhibition is 23.3% (inactive).

For the compound `O=C(Cc1ccccc1)N1N=C(c2ccncc2)CC1(O)C(F)(F)F` (stereo unspecified), the inhibition is -12.4% (inactive).

`CC(=O)Nc1cccc(C(=O)Nc2nc(C)cs2)c1`: the inhibition was 18.4% (inactive).

Consider `CC(CCO)Nc1nc2c([nH]1)c(=O)n(C)c(=O)n2C` (stereo unspecified), for which the inhibition is -3.43% (inactive).

`Cn1cccc1/C=C1\SC(=S)N(NC(=O)c2ccc(Cl)cc2)C1=O`: the inhibition is 18.5% (inactive).

For `COc1ccc(-c2cn(-c3ccc(OC)cc3)c(=S)[nH]2)cc1`, the inhibition is 11.3% (inactive).

For the compound `COCCN1C2=C(COC(C)(C)C2)C(=S)NC1c1ccccc1` (stereo unspecified), the inhibition was 1.37% (inactive).

For `Cc1nn(CC(=O)Nc2ccc(N(C)C)cc2)c(C)c1[N+](=O)[O-]`, the inhibition was 73.9% (active).

For `Cc1ccc(C(=O)N/C(=C\c2ccco2)C(=O)NC2CCS(=O)(=O)C2)cc1` (stereo unspecified), the inhibition was 2.28% (inactive).

For `CN(C)C(=S)Nc1ccc(Br)cc1Cl`, the inhibition was -1.61% (inactive).

On to `Cc1c(NC(=O)CN2C(=O)C(=O)N(Cc3ccccc3)C2=O)c(=O)n(-c2ccccc2)n1C`, for which the inhibition is 8.51% (inactive).

In the case of `CC(C)(C)c1ccc(NC(=O)COC(=O)CCc2nc3ccccc3c(=O)[nH]2)cc1`, the inhibition was 0.96% (inactive).

Turning to `CCOc1cc(/C=C(\C#N)c2nc(-c3cccs3)c(NC(C)=O)s2)ccc1O`, the inhibition was 24.5% (inactive).

In the case of `c1ccc(CSc2nnc(-c3ccco3)n2Cc2ccccc2)cc1`, the inhibition is 53% (active).

Regarding `COc1ccc(OC)c(Nc2nc(-c3ccc(O)c(O)c3)cs2)c1`, the inhibition is 69.2% (active).

As for `CC(C)n1c(CN2CCN(Cc3ccccc3)CC2)nc2ccccc21`, the inhibition is 24.8% (inactive).

Take `O=C(NCc1ccccc1Cl)NC(=O)c1csc([N+](=O)[O-])c1`: the inhibition is -17.3% (inactive).

For the compound `CCc1c(C)nc2cc(-c3cccs3)[nH]n2c1=O`, the inhibition is 7.24% (inactive).

Regarding `Fc1ccccc1OCCSc1nc2ccccc2o1`, the inhibition is 60.4% (active).

In the case of `C/C(=N\NC(=O)c1cccnc1)c1ccc(-c2ccccc2)cc1`, the inhibition was 2.98% (inactive).

Consider `Cn1cnc([N+](=O)[O-])c1Sc1n[nH]c(N)n1`, for which the inhibition is 3.28% (inactive).

For the compound `C/C(=C\c1ccco1)C1Nc2cccc3cccc(c23)N1`, the inhibition was 74.9% (active).

In the case of `O=[N+]([O-])c1c(NCCO)cc(Sc2nc3ccccc3s2)c2nonc12`, the inhibition is 79.7% (active).

On to `CC(C)(C)c1ccc(/C=C2\Oc3c(ccc(O)c3CN3CCN(CCO)CC3)C2=O)cc1`, for which the inhibition was 23.9% (inactive).

In the case of `CNc1nc(Nc2ccc(C)c(Cl)c2)nc(N)c1[N+](=O)[O-]`, the inhibition is 26.8% (inactive).

On to `O=[N+]([O-])c1cc(S(=O)(=O)Nc2cccc(Cl)c2)ccc1N=Nc1c(O)[nH]c2ccccc12`, for which the inhibition was 71.3% (active).

`Cn1nc(C(C)(C)C)c([N+](=O)[O-])c1C(N)=O`: the inhibition is 5.22% (inactive).

These data come from PubChem BioAssay AID1022 (Emory University Molecular Libraries Screening Center, 2008).
